Experimental findings from PubChem BioAssay AID2235 (The Scripps Research Institute Molecular Screening Center, 2010) are described below.

Broadly, the inhibition is the drop in the measured response relative to a control, in per cent.

Hit rate of the full screen: of about 320,000 compounds, about 2,800 (0.88%) were called active. This is one part of a sample in which actives are shown more often than they occur. Unmarked numbers belong to inactive results.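 The calls were made as follows: active = inhibition above the mean inhibition of all tested compounds plus 3 SD, computed separately for each screening campaign (cut at about 15% in these data); inactive = the rest.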

This assay deals with Serine/threonine-protein phosphatase PP1-alpha catalytic subunit (Homo sapiens) (UniProt P62136). In words: PP1-alpha phosphatase inhibitors, primary screen, counter-screen for PP5 inhibitor project, biochemical, fluorescence, OMFP substrate, single point (AID 2235). The note with it: purified PP1alpha, at 6.7 µM, active compounds read high. For orientation: The purpose of a counterscreen is to sort out artefacts and off-target activity.
Sequence of Serine/threonine-protein phosphatase PP1-alpha catalytic subunit (Homo sapiens) (P62136 whole entry, looked up): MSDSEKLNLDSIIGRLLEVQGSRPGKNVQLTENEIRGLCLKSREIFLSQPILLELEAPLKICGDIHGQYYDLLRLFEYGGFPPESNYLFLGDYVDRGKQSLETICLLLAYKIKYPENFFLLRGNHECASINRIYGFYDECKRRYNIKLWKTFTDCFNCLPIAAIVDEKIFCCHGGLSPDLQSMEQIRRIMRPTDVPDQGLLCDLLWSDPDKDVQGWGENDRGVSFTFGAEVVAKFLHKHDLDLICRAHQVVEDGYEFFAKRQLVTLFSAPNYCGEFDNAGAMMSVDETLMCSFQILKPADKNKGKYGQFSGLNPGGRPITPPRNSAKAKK
In the case of `O=C(O)c1ccccc1NC(=O)C1C2CCC(O2)C1C(=O)O` (stereo not given), the inhibition is 33.1% (active).
The result for `Cc1ccc(P(=S)(c2ccc(C)o2)N2CCOCC2)o1` reads 3.58%; that for `CNC(=O)Nc1ccc(C(O)(C(=O)OC)C(F)(F)F)cc1` (stereo not given), 1.95%.
With `Cc1ccc(C2CN(C)CC2C(=O)c2ccc(F)cc2)cc1` (stereo not given), the inhibition was -2.93%.
`COCc1cc(OC(=O)N(C)C)nc(-c2ccc(C)c(Cl)c2)n1`: the inhibition is -1.37%.
For `CC(C)Nc1nc(Cl)nc(NC(C)C)n1`, the inhibition was -5.49%.
In the case of `CC(=O)Nc1ccc(C(=O)C(Cc2ccccc2)N(C)C)cc1` (stereo not given), the inhibition is -0.99%.
In the case of `COC(=O)C1=C(c2cc3ccccc3o2)C[C@@H]2CC[C@H]1N2C(=O)NC1CCCCC1` it was -1%; in that of `CCOP(=O)(OCC)C(O)c1ccc(OC)cc1OC` (stereo not given), 47.2% (active); in that of `COC(=O)C1=C(c2cccc(OCc3ccccc3)c2)C[C@@H]2CC[C@H]1N2C(=O)NNCc1ccccc1`, 7.24%.
Regarding `O=c1[nH]c(CN2CC=C(c3ccccc3)CC2)nc2scc(-c3cccs3)c12`, the inhibition is 18.9% (active).
The result for `CCOP(=O)(OCC)C(NC(=O)c1ccc(OC)cc1)C(Cl)(Cl)Cl` (stereo not given) reads 0.9%.
`CCOP(=O)(OCC)C(NC(=O)c1ccc(C)cc1)C(Cl)(Cl)Cl` (stereo not given): the inhibition is -1.96%.
Turning to `Cc1ccc(Cn2c(C)c3cnn(CC(=O)N4CCC5(CC4)OCCO5)c(=O)c3c2C)cc1`, the inhibition was 10.3%.
The result for `Cc1ccc(-c2nn(CCC#N)cc2C(=O)O)cc1C` reads 0.33%.
